The source made the active and inactive calls. The calls were made as follows: active = hit-call score of the fitted dose curve at least 0.9, where 1 is the maximum; inactive = score below 0.9.

In general, AC50 refers to the midpoint of the concentration-response curve, whichever way the signal moves.

Assay [1] addresses CCAAT/enhancer-binding protein beta (Homo sapiens) (UniProt P17676). In words: ATG_C_EBP_CIS: Attagene CIS-FACTORIAL HepG2 Assay for human CCAAT/Enhancer Binding Protein (C/EBP) beta (AID 2282927). Particulars: HepG2 Attagene cis-factorial transcription factor reporter; actives raise or lower the signal. Put shortly:
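HepG2 transiently transfected with multiplexed reporter units under cis-regulatory promoters reporting endogenous C/EBPb activity. After 24 h exposure, reporter mRNA assayed by RT-PCR, fluorescent labelling, HpaI digestion and capillary electrophoresis; bidirectional fitting versus DMSO.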

Assay [2] is described as follows: ATG_CMV_CIS: Attagene CIS-FACTORIAL HepG2 Assay for human CMV (Internal Marker) (AID 2282928).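 Also: endpoint acts as a background internal control marker rather than a target.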 As to conditions: HepG2 CMV promoter reporter, transcription factor profiling; actives raise or lower the signal. Put shortly:
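Cell system: HepG2, transiently transfected multiple reporter units under cis promoters. Exposure: 24 h. Detection: RT-PCR, FAM labeling, HpaI digestion, capillary electrophoresis. Analysis: bidirectional, DMSO baseline.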

Assay [3] in a line: ATG_DR4_LXR_CIS: Attagene CIS-FACTORIAL HepG2 Assay for human Liver X Receptor (LXR), DR4 submotif (AID 2282929). Particulars: HepG2 Attagene DR4 cis-reporter, mRNA transcription; actives raise or lower the signal. In outline: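 DR4 cis-reporter in HepG2, 24 h exposure. Detection: RT-PCR, 6-FAM labelling, CE fragment analysis. Endpoint fitted bidirectionally, DMSO = baseline.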

Assay [4] deals with Aryl hydrocarbon receptor (Homo sapiens) (UniProt P35869). The assay can be described thus: ATG_Ahr_CIS: Attagene CIS-FACTORIAL HepG2 Assay for human Aryl Hydrocarbon Receptor (Ahr) (AID 2282930). As to conditions: HepG2 AhR cis-factorial reporter transcription; actives raise or lower the signal. In outline:
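HepG2 cells transiently transfected with cis-element-driven multiplexed reporter units; endogenous AhR activity read as reporter mRNA 24 h after dosing, via RT-PCR, 6-FAM labelling, HpaI digestion and capillary electrophoresis. Bidirectional fit relative to DMSO.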

Assay [5] in a line: ATG_AP_1_CIS: Attagene CIS-FACTORIAL HepG2 Assay for human Activator Protein 1 (AP-1) (AID 2282931). Particulars: HepG2 Attagene cis-factorial AP-1 reporter mRNA; actives raise or lower the signal. Put shortly:
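Cis-regulated reporter units transiently expressed in HepG2 report endogenous transcription-factor activity. Signal: reporter mRNA at 24 h, via RT-PCR and fluorescent capillary electrophoresis. Endpoint derived by bidirectional fitting, DMSO as negative control.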

Assay [6] is described as follows: ATG_BRE_CIS: Attagene CIS-FACTORIAL HepG2 Assay for human Bone Morphogenetic Protein (BMP) Response Element (BRE) (AID 2282933). As to conditions: HepG2 BMP response element reporter, Attagene transcription factor profiling; actives raise or lower the signal. Put shortly: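 After a 24 h chemical treatment, transiently transfected HepG2 cells were lysed for RNA; reporter transcripts were quantified by fluorescent RT-PCR and capillary electrophoresis, normalised to DMSO.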

Assay [7] concerns the target Transcription factor E2F1 (Homo sapiens) (UniProt Q01094). In words: ATG_E2F_CIS: Attagene CIS-FACTORIAL HepG2 Assay for human E2F Transcription Factor 1 (AID 2282935). As to conditions: HepG2 Attagene cis-reporter, E2F reporter RNA transcripts; actives raise or lower the signal. Put shortly:
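Measures reporter transcript levels via RT-PCR with capillary electrophoresis detection in HepG2 cells harboring cis-regulated reporter units; 24 h post-dose; bidirectional curve fitting with DMSO as baseline.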

Assay [8] can be described thus: ATG_AP_2_CIS: Attagene CIS-FACTORIAL HepG2 Assay for human Activator Protein 2 (AP-2) (AID 2282932). As to conditions: HepG2 AP-2 cis-reporter, Attagene transcription factor profiling; actives raise or lower the signal. In outline: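 Multiplexed mRNA reporter assay in HepG2: cis-regulated units report endogenous factor activity after 24 h treatment. Fluorescence from capillary electrophoresis of RT-PCR products gives the signal, with DMSO as baseline.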

In assay [9] the target is Retinoic acid receptor alpha (Homo sapiens) (UniProt P10276). The assay can be described thus: ATG_DR5_RAR_CIS: Attagene CIS-FACTORIAL HepG2 Assay for human Retinoic Acid Receptor Alpha (RARE), DR5 submotif (AID 2282934).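 As to AC50: reporter responds to endogenous RAR alpha beta and gamma in HepG2 not RARA alone.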 Particulars: HepG2 Attagene cis-factorial RARE DR5 reporter, mRNA; actives raise or lower the signal. Put shortly:
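HepG2 cells transiently transfected with multiplexed reporter units; DR5 cis-element drives reporter through endogenous transcription factors. After 24 h dosing, reporter mRNA quantified by RT-PCR, fluorescent labeling, HpaI digestion and capillary electrophoresis; bidirectional fitting versus DMSO.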

CCAAT/enhancer-binding protein beta (Homo sapiens), sequence (P17676 whole entry, looked up): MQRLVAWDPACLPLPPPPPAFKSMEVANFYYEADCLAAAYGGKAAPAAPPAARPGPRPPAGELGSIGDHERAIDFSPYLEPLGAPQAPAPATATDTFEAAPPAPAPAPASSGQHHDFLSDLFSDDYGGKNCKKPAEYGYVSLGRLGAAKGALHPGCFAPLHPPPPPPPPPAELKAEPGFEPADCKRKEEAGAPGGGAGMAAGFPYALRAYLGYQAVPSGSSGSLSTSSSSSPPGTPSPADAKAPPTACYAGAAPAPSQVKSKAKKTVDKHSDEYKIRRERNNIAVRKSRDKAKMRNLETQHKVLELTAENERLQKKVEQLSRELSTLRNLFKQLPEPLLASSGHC
Retinoic acid receptor alpha (Homo sapiens), sequence (P10276 whole entry, looked up): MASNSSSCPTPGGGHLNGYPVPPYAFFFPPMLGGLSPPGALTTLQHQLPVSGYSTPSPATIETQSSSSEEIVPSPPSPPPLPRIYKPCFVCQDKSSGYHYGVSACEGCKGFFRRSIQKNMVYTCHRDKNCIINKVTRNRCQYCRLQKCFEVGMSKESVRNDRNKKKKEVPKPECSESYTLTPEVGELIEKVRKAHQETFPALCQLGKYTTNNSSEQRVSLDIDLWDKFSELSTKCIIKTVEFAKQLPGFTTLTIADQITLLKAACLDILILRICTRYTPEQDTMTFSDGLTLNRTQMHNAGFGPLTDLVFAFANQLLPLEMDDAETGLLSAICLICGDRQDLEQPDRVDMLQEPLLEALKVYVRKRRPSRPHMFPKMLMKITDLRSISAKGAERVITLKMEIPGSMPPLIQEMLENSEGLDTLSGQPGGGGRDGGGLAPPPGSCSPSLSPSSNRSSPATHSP
Transcription factor E2F1 (Homo sapiens), sequence (Q01094 whole entry, looked up): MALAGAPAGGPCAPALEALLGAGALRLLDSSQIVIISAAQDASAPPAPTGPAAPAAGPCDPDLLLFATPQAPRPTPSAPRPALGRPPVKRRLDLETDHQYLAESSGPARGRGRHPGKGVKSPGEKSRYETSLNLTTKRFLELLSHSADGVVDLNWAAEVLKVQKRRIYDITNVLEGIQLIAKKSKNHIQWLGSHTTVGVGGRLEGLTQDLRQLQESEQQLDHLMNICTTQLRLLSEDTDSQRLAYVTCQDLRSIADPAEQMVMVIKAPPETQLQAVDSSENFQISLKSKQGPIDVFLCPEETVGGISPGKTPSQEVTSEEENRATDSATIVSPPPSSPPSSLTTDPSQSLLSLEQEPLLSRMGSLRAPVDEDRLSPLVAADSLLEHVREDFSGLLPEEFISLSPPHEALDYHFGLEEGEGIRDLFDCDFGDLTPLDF
Aryl hydrocarbon receptor (Homo sapiens), sequence (P35869 whole entry, looked up): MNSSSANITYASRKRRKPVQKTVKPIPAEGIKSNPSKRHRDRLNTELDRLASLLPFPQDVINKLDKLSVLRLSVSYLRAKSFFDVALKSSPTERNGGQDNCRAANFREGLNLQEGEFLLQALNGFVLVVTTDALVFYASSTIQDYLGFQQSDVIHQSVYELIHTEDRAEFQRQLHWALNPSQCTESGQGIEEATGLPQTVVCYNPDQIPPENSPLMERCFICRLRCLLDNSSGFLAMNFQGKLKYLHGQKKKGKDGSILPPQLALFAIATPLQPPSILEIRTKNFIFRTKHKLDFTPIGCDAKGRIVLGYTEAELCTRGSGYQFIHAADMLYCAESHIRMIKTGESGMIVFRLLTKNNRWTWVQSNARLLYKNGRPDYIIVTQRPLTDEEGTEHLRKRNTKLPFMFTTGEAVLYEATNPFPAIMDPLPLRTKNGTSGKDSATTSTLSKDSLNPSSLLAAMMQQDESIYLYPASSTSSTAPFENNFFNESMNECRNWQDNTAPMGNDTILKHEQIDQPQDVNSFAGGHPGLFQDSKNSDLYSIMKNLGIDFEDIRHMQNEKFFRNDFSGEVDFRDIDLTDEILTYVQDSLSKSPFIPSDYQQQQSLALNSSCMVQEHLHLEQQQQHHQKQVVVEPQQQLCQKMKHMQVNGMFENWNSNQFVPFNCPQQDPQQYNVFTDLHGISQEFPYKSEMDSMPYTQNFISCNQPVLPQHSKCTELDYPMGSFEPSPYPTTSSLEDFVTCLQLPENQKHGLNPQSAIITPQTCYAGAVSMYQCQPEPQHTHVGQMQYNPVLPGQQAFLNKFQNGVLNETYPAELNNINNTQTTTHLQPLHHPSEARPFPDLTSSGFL

For `Cl/C=C\C[N+]12CN3CN(CN(C3)C1)C2`, the outcome in assay [1], in assay [4] and in [7] was inactive. Also, the AC50 in assay [2] was 170 µM (active); in assay [3] it was 41.7 µM (active); in [5], 181 µM (active); in assay [6], 19.8 µM (active).
For `COP(=O)(OC)O/C(=C\Cl)c1cc(Cl)c(Cl)cc1Cl`, the call in assay [2], in [4], in assay [9] and in assay [7] was inactive. Also, the AC50 in assay [3] is 58.2 µM (active); in assay [8], 26.9 µM (active); in assay [6] it was 70.3 µM (active).
For the compound `CC1(C)CCC(Cc2ccc(Cl)cc2)C1(O)Cn1cncn1` (stereo not given), the call in [2] and in [7] was inactive. In addition, the AC50 in [3] is 56.7 µM (active); in assay [4], 4.7 µM (active); in assay [6] it was 52.3 µM (active).
Consider `CCC[CH2][Sn]([Cl])([Cl])[Cl]`, for which the outcome in assay [1], in assay [3], in [4], in assay [5], in [8] and in [6] was inactive. Besides, the result in assay [7] was inactive.
Turning to `c1ccc(N=NNc2ccccc2)cc1`, the outcome in assay [1], in assay [8], in [9] and in assay [7] was inactive. The AC50 in [3] was 115 µM (active); in [4], 5.92 µM (active); in assay [5], 80 µM (active); in [6], 123 µM (active).
As for `Clc1nc(Cl)nc(Cl)n1`, the result in assay [1], in assay [2], in [3], in [8], in [6] and in assay [7] was inactive. For the same compound, the AC50 in assay [4] was 69 µM (active).
Turning to `Cc1ccc(N)cc1Cl`, the outcome in assay [1], in assay [3], in assay [5], in [8], in assay [6] and in assay [9] was inactive. Also, the call in [7] was inactive.
Take `O=P(O)(O)CN(CP(=O)(O)O)CP(=O)(O)O`: the result in assay [1], in [2], in [3], in [4], in assay [5] and in [8] was inactive. Moreover, the outcome in assay [6], in [9] and in assay [7] was inactive.
`CCCCOCCOC(C)=O`: the result in assay [1], in [3], in assay [4], in assay [5], in assay [6] and in assay [7] was inactive.
On to `COP(=S)(OC)Oc1cc(Cl)c(Cl)cc1Cl`, for which the result in assay [1], in assay [2], in assay [3], in assay [8], in [9] and in [7] was inactive. The figures for the concentration at half-maximal activity (AC50) in [4], in [5] and in [6] were 11.3 µM (active), 41.8 µM (active) and 64.5 µM (active), respectively.
`O=C(NCO)NCO`: the result in assay [1], in assay [2], in assay [3], in assay [4], in [5] and in [8] was inactive. Moreover, the result in assay [6] and in assay [7] was inactive.
Consider `O=C1C(Cl)=C(Cl)C(=O)c2ccccc21`, for which the result in [1], in assay [2], in assay [3], in [5], in assay [8] and in assay [6] was inactive. Besides, the outcome in assay [9] and in assay [7] was inactive. Also, the AC50 in assay [4] was 1.86 µM (active).
With `CCOP(=O)(CN(CCO)CCO)OCC`, the outcome in [1], in assay [2], in assay [3], in [4], in [8] and in [6] was inactive. For the same compound, the outcome in assay [9] and in assay [7] was inactive.
In the case of `COP(=O)(OC)OC`, the outcome in [1], in assay [2], in assay [3], in [4], in [5] and in assay [8] was inactive. The compound was classed as inactive in [6] and in assay [7].
In the case of `ClCc1cccnc1`, the compound was classed as inactive in [2], in assay [3], in [4], in assay [5], in [8] and in [6]. Besides, in [7], the outcome was inactive.
With `CCc1ccccc1C`, the result in [1], in [2], in [3], in assay [4], in [8] and in assay [6] was inactive. Moreover, the compound was called inactive in assay [9] and in assay [7].
In the case of `CC(C)(OO)c1ccccc1`, the result in [1], in assay [3], in assay [4], in assay [5], in assay [6] and in assay [7] was inactive. Moreover, in assay [9], the half-maximal activity concentration (AC50) was 48.2 µM (active).
`O=[N+]([O-])c1c(Cl)c(Cl)cc(Cl)c1Cl`: the result in assay [1], in [3], in assay [4], in assay [5], in assay [6] and in assay [9] was inactive. The result in assay [7] was inactive. Further, in assay [2], the concentration at half-maximal activity (AC50) was 45.3 µM (active).
